Test systems include SK-MEL-2 melanoma; EKVX NSCLC; SN12C renal; UO-31 renal; TK-10 renal; ACHN renal; CAKI-1 renal; A498 renal; CCRF-CEM leukemia; MOLT-4 leukemia.
Common to all, as to test: NCI-60 one-dose screen, 48 h (100 = growth as untreated, 0 = no growth, -100 = all killed)
Holding throughout (settings): 10 µM unless noted

Experimental findings from PubChem BioAssay (NCI) are described below.

About 83,000 compounds went through this panel and 20% of them were active in at least one assay; those are over-represented in the sample as a whole.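 96-well plates, one dose, 48 hours. Percent growth reported; active if below 10.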 Values without a mark were called inactive. Active and inactive are the calls of the source.

In the case of `C=C(C)[C@@H]1CC[C@]2(C(=O)NCCNCCN)CC[C@]3(C)[C@H](CC[C@@H]4[C@@]5(C)C/C(=C/c6ccncc6)C(=O)C(C)(C)[C@@H]5CC[C@]43C)[C@@H]12`, the growth was 108% in the assay on SK-MEL-2 melanoma; 92.2% with EKVX NSCLC; 96.5% in the assay on SN12C renal; 83.5% with UO-31 renal; 118% with TK-10 renal; 100% in the assay on ACHN renal. The growth in the assay on CAKI-1 renal is 85.6%; with A498 renal it was 95.7%; in the assay with CCRF-CEM leukemia it was 97.1%; in the assay with MOLT-4 leukemia, 82.9%.
Consider `O=C(O)CCCN1C(=O)/C(=C/C(Cl)=C/c2ccccc2)SC1=S`, for which the growth was 59.3% in the assay on SK-MEL-2 melanoma; 40.2% in the assay on EKVX NSCLC; -6.97% (active) with SN12C renal; -46% (active) in the assay with UO-31 renal; 30.3% in the assay with TK-10 renal; -93.1% (active) in the assay on ACHN renal. Further, the growth in the assay with CAKI-1 renal is 24.2%; in the assay on A498 renal, 87.5%; with CCRF-CEM leukemia, 2.55% (active); in the assay on MOLT-4 leukemia, 9.65% (active).
Regarding `C=CCc1c(O)c(C(=O)/C=C/c2ccc(Cl)cc2)c(OC)c2ccoc12`, the growth in the assay with SK-MEL-2 melanoma was 15.7%; with EKVX NSCLC, 56.3%; with SN12C renal, 57.2%; in the assay with UO-31 renal, 51.4%; in the assay on TK-10 renal it was 57.2%; in the assay on ACHN renal, 55%. Further, the growth with CAKI-1 renal was 19.5%; in the assay on A498 renal it was 46.9%; in the assay with CCRF-CEM leukemia, 21.4%; in the assay on MOLT-4 leukemia, 15.3%.
Regarding `O=C(NCCCN1CCOCC1)c1cccc(N2C(=O)/C(=C/c3ccc(F)cc3)SC2=S)c1`, the growth with SK-MEL-2 melanoma is 109%; in the assay with EKVX NSCLC it was 88.5%; in the assay on SN12C renal, 93.6%; in the assay with UO-31 renal, 70.7%; in the assay with TK-10 renal, 100%; in the assay with ACHN renal, 87.2%. For the same molecule, the growth in the assay with CAKI-1 renal is 81.2%; in the assay on A498 renal it was 51.6%; with CCRF-CEM leukemia, 108%; in the assay with MOLT-4 leukemia, 111%.
With `COc1cc(CNS(=O)(=O)c2ccc(C)cc2)ccc1OCc1cn(-c2ccc(F)cc2)nn1`, the growth in the assay on SK-MEL-2 melanoma is 104%; with EKVX NSCLC it was 80.3%; with SN12C renal, 92.2%; in the assay with UO-31 renal, 63.9%; in the assay with TK-10 renal, 116%; in the assay with ACHN renal it was 93.2%. For the same molecule, the growth in the assay on CAKI-1 renal is 89.6%; with A498 renal, 54.1%; in the assay on CCRF-CEM leukemia, 79.9%; in the assay on MOLT-4 leukemia, 78.2%.
In the case of `CN1CCN(C(=O)c2ccc(NC(=O)Nc3ccc(-c4nc(N5CCOCC5)c5cccn5n4)cc3)cc2)CC1`, the growth with SK-MEL-2 melanoma is -8.25% (active); with EKVX NSCLC, -22.8% (active); in the assay on SN12C renal it was 5.33% (active); with UO-31 renal, -14.6% (active); in the assay with TK-10 renal, -23.5% (active); in the assay with ACHN renal, -6.03% (active). The growth was 15.3% in the assay with CAKI-1 renal, -51.5% (active) with A498 renal, 16.9% with CCRF-CEM leukemia and 0.147% (active) in the assay on MOLT-4 leukemia.
As for `O=C1/C(=C/c2ccc(Cl)cc2)COc2ccc(O)cc21`, the growth with SK-MEL-2 melanoma is 101%; in the assay with EKVX NSCLC, 95.5%; in the assay on SN12C renal, 69%; in the assay on UO-31 renal, 53.1%; in the assay on TK-10 renal, 100%; with ACHN renal it was 80%. The growth was 70.8% in the assay on CAKI-1 renal, 100% in the assay on A498 renal, -5.84% (active) with CCRF-CEM leukemia and 14.8% in the assay with MOLT-4 leukemia.
Regarding `Oc1c(Cl)cc(Cl)c2ccc(Cn3cc(-c4cc(F)cc(F)c4)nn3)nc12`, the growth in the assay with SK-MEL-2 melanoma was 96.3%; in the assay with EKVX NSCLC it was 84.7%; in the assay with SN12C renal, 78.7%; in the assay on UO-31 renal, 68.3%; with TK-10 renal, 102%; in the assay on ACHN renal it was 36.5%. For the same molecule, the growth in the assay on CAKI-1 renal is 18.1%; in the assay on A498 renal, 99.4%; in the assay on CCRF-CEM leukemia, 4.58% (active); in the assay with MOLT-4 leukemia it was 17.4%.
Consider `N#CCSc1nnc2n(Cc3ccccc3)c(=O)c3c4c(sc3n12)CCCC4`, for which the growth in the assay on SK-MEL-2 melanoma is 96%; in the assay on EKVX NSCLC, 94.1%; in the assay on SN12C renal it was 96.8%; in the assay with UO-31 renal, 76.2%; in the assay with TK-10 renal, 103%; with ACHN renal it was 106%. For the same molecule, the growth is 86.2% with CAKI-1 renal, 93.4% with A498 renal, 86.5% with CCRF-CEM leukemia and 90.7% with MOLT-4 leukemia.
Regarding `COc1cc(CNC(=O)CCCC/C=C/C(C)C)ccc1OCc1nnc(Nc2ccc([N+](=O)[O-])cc2)o1`, the growth in the assay with SK-MEL-2 melanoma is 78.9%; in the assay on EKVX NSCLC it was 74.7%; in the assay with SN12C renal it was 49%; with UO-31 renal, 58.7%; in the assay on TK-10 renal, 84.1%; with ACHN renal, 41.2%. Also, the growth in the assay on CAKI-1 renal was 33.6%; in the assay on A498 renal it was 56.8%; with CCRF-CEM leukemia it was 78.9%; in the assay on MOLT-4 leukemia, 84.2%.
For the molecule `O=C(Nc1ccc(NC(=O)c2cc(=O)[nH]c3ccccc23)cc1)Nc1cccc(C(F)(F)F)c1`, the growth with SK-MEL-2 melanoma was 92.5%; with EKVX NSCLC, 66.8%; in the assay with SN12C renal it was 54.2%; in the assay with UO-31 renal, 71%; in the assay on TK-10 renal it was 134%; in the assay with ACHN renal it was 95%. In addition, the growth is 71.5% in the assay on CAKI-1 renal, 100% in the assay with A498 renal, 70.2% in the assay on CCRF-CEM leukemia and 79.6% in the assay on MOLT-4 leukemia.
Turning to `CC1=NN(c2nc(SCC(=O)Nc3nc4ccc(C)cc4s3)nc(-c3ccccc3)c2C#N)C(=O)C1`, the growth with SK-MEL-2 melanoma is 111%; in the assay on EKVX NSCLC it was 106%; in the assay on SN12C renal it was 95.6%; in the assay with UO-31 renal it was 67.8%; in the assay on TK-10 renal it was 131%; in the assay on ACHN renal, 96.3%. Besides, the growth with CAKI-1 renal was 87.3%; in the assay on A498 renal it was 101%; with CCRF-CEM leukemia, 107%; with MOLT-4 leukemia, 99.8%.
`Cc1cc2c(O)c(-c3cc(Cl)ccc3Cl)c3sc(=O)oc3c2cc1C`: the growth was 74% in the assay with SK-MEL-2 melanoma; 94.6% in the assay with EKVX NSCLC; 66.9% in the assay on SN12C renal; 85.3% in the assay with UO-31 renal; 113% in the assay on TK-10 renal; 79.8% in the assay on ACHN renal. Also, the growth in the assay with CAKI-1 renal is 53.9%; in the assay on A498 renal it was 30.1%; with CCRF-CEM leukemia, 53.8%; with MOLT-4 leukemia it was 40.6%.
